Data: PubChem BioAssay AID1259349 (Broad Institute, 2017)
“And” between values parts separate entries of the source, which are not always exact repeats. Equal entries are not always repeated. The whole screen tested about 17,000 compounds, of which about 1,100 (6.5%) were called active.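 Rule for the calls: active = z-score of -3 or lower, meaning strong loss of probe binding signal; inactive = the rest.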 The entries come from a sample that favours actives as a whole. A structure can be active in one record and inactive in another.

Target: Insulin-degrading enzyme (Homo sapiens) (UniProt P14735)
Assay: displacers of FL-6b probe from IDE – biochemical, fluorescence anisotropy, probe displacement, primary screen (AID 1259349);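 note: His-tagged human IDE residues 42-1019 made in E. coli with 30 nM FL-6b probe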
Settings: purified IDE, FL-6b probe fluorescence polarization; at 20 µM; stronger effect = lower value

Insulin-degrading enzyme (Homo sapiens), sequence (P14735 42-1019 limits assumed): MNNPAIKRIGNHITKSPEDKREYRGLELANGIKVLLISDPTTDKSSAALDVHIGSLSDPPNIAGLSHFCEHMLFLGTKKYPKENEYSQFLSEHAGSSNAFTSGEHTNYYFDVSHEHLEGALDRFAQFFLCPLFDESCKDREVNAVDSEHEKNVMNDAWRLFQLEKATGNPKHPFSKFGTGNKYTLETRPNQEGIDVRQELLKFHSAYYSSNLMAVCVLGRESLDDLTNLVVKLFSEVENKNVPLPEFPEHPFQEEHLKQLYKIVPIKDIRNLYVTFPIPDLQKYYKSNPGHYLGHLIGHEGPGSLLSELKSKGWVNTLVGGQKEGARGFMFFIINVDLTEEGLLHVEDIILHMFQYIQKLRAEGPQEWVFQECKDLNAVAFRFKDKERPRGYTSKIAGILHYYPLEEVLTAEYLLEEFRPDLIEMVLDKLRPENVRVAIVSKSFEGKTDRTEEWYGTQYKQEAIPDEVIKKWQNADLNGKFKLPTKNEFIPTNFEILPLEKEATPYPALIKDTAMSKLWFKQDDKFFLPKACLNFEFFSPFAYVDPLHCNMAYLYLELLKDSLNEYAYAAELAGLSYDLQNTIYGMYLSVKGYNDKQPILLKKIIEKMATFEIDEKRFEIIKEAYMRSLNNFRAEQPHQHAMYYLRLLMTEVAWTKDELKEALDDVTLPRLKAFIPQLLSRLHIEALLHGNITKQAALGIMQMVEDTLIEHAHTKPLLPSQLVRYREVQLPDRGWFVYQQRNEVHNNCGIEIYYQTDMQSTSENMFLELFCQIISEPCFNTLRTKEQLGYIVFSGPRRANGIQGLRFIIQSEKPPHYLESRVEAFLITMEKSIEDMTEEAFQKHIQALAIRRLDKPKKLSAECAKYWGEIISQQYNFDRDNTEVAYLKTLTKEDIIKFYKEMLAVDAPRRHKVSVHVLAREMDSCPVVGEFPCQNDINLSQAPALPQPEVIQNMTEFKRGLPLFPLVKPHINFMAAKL

Q: For `N#C[C@H]1[C@@H](c2ccccc2C2=CCCCC2)[C@H](CO)N1C(=O)c1ccccn1`, which z-score is on record?
A: The z-score was 0.206 (inactive).

Q: `O=C(C1CCC1)N1CC(=O)N2[C@@H](CO)[C@@H](c3ccc(C#Cc4cccc(F)c4)cc3)[C@@H]2C1` was tested. Which z-score did it give?
A: The z-score was -4.35 (active).

Q: Which z-score does the source give for `CCC(=O)N1[C@@H](CO)[C@@H]2c3ccccc3N(C(=O)c3cnccn3)C[C@@H]21` here?
A: The z-score was 1.18 (inactive).

Q: Which z-score does the source give for `CCCC#Cc1ccc([C@H]2[C@H]3CN(C(=O)Nc4ccc(F)cc4)CC(=O)N3[C@H]2CO)cc1` here?
A: Its z-score is 3.77 (inactive).

Q: Which z-score does the source give for `CCS(=O)(=O)N1[C@H](C#N)[C@H](c2ccc(-c3cccc(F)c3)cc2)[C@@H]1CO` here?
A: Its z-score is 0.519 (inactive).

Q: With `COCC(=O)N1CCCCN2[C@H](C1)[C@@H](c1ccc(-c3ccccc3)cc1)[C@@H]2CO` as the molecule, how does the z-score read?
A: Its z-score is 1.64 (inactive).

Q: `COc1cccc(S(=O)(=O)N2[C@@H]3CNC[C@H]2C3c2ccc(-c3ccccc3OC)cc2)c1` (stereo not given in full) was tested. Which z-score did it give?
A: The z-score was -0.496 (inactive) and -4.13 (active).

Q: For `C[C@@H]1CN([C@H](C)CO)C(=O)Cc2cc(N(C)C)ccc2O[C@H]1CN(C)C(=O)NC1CCCCC1`, which z-score is on record?
A: The z-score was -0.478 (inactive).

Q: How did the z-score turn out when `O=C(c1ccc(F)cc1)N1CC(=O)N2[C@H](CO)[C@H](c3ccc(-c4ccccc4F)cc3)[C@@H]2C1` was run?
A: Its z-score is 0.797 (inactive).

Q: For `Cc1ccc(-c2ccc([C@H]3[C@H]4CN(S(=O)(=O)c5cccc(F)c5)CC(=O)N4[C@H]3CO)cc2)cc1`, which z-score is on record?
A: Its z-score is 1.96 (inactive).

Q: `COc1ccc(NC(=O)N2CC(=O)N3[C@H](CO)[C@@H](c4ccc(-c5ccc(C)cc5)cc4)[C@H]3C2)cc1` was tested. Which z-score did it give?
A: Its z-score is -0.113 (inactive).

Q: For `Cn1cnc(S(=O)(=O)N2CCCCN3[C@@H](CO)[C@@H](c4ccc(C#CC5CCCC5)cc4)[C@@H]3C2)c1`, which z-score is on record?
A: Its z-score is 1.81 (inactive).

Q: How did the z-score turn out when `COCC(=O)N1CC(=O)N2[C@@H](CO)[C@@H](c3ccc(C#CC(C)C)cc3)[C@@H]2C1` was run?
A: Its z-score is 1.03 (inactive).

Q: Which z-score does the source give for `COc1ccccc1C#Cc1ccc([C@H]2[C@@H](C#N)N(C(=O)C3CCCCC3)[C@@H]2CO)cc1` here?
A: The z-score was -7.41 (active).

Q: `O=C(c1ccncc1)N1CC(=O)N2[C@H](CO)[C@@H](c3ccc(-c4cccnc4)cc3)[C@H]2C1` was tested. Which z-score did it give?
A: Its z-score is 2.02 (inactive).

Q: Which z-score does the source give for `CCCC#Cc1ccc([C@@H]2[C@@H](CO)N3C(=O)CN(C(=O)c4ccncc4)C[C@@H]23)cc1` here?
A: Its z-score is 1.2 (inactive).

Q: Which z-score does the source give for `C[C@H](CO)N1C[C@H](C)[C@H](CN(C)C(=O)Nc2cccc(Cl)c2Cl)OCc2ccccc2-c2ccccc2C1=O` here?
A: Its z-score is -1.18 (inactive).

Q: With `O=C(CN1CCOCC1)N1CCCCN2[C@@H](CO)[C@H](c3ccc(/C=C/c4ccccc4)cc3)[C@@H]2C1` as the molecule, how does the z-score read?
A: Its z-score is -4.3 (active).

Q: `O=C1CN(S(=O)(=O)Cc2ccccc2)C[C@@H]2[C@@H](c3ccc(C#Cc4ccccc4)cc3)[C@@H](CO)N12` was tested. Which z-score did it give?
A: Its z-score is -0.431 (inactive).

Q: With `CN(C)C(=O)c1cccc(-c2ccc([C@H]3[C@@H](CO)N4C(=O)CN(C(=O)C5CC5)C[C@@H]34)cc2)c1` as the molecule, how does the z-score read?
A: The z-score was 3.52 (inactive).

Q: With `CCC(=O)N1CCCCN2[C@H](CO)[C@@H](c3ccc(-c4cccnc4)cc3)[C@H]2C1` as the molecule, how does the z-score read?
A: The z-score was 0.698 (inactive).

Q: For `CS(=O)(=O)N1CCCCN2[C@@H](CO)[C@@H](c3ccc(Br)cc3)[C@@H]2C1`, which z-score is on record?
A: Its z-score is -1.86 (inactive).

Q: `N#C[C@@H]1[C@@H](c2ccc(/C=C/c3ccccc3)cc2)[C@@H](CO)N1C(=O)C1CC1` was tested. Which z-score did it give?
A: Its z-score is -0.906 (inactive).

Q: With `COc1ccc2c3c([nH]c2c1)[C@@H](CO)N(Cc1cc(F)ccc1F)CC31CN(C(=O)C2CCC2)C1` as the molecule, how does the z-score read?
A: Its z-score is -1.31 (inactive).

Q: How did the z-score turn out when `O=C1C[C@@H](c2ccccc2)C(=O)N[C@H](c2ccc(F)cc2)C/C=C\CCN1` was run?
A: Its z-score is 1 (inactive).

Q: Which z-score does the source give for `Cc1cccc(-c2ccc([C@H]3[C@H](CO)N4CCCCN(S(=O)(=O)c5cn(C)cn5)C[C@@H]34)cc2)c1` here?
A: The z-score was -4.09 (active).

Q: Which z-score does the source give for `O=C(CN1CCOCC1)N1CC(=O)N2[C@H](C1)[C@H](c1ccc(/C=C/c3ccccc3)cc1)[C@@H]2CO` here?
A: Its z-score is -5.55 (active).

Q: `COc1cccc(S(=O)(=O)N2CCCCN3[C@H](C2)[C@@H](c2ccc(C4=CCCCC4)cc2)[C@@H]3CO)c1` was tested. Which z-score did it give?
A: Its z-score is 2.68 (inactive).

Q: How did the z-score turn out when `O=C(C1CC1)N1CCCCN2[C@H](CO)[C@H](c3ccc(-c4cccc(F)c4)cc3)[C@H]2C1` was run?
A: The z-score was -6.38 (active).

Q: `COc1ccccc1-c1ccc([C@@H]2[C@@H](CO)N3CCCCN(C(=O)c4ccncc4)C[C@@H]23)cc1` was tested. Which z-score did it give?
A: The z-score was -4.74 (active).
